PubChem BioAssay (Tox21)
Inconclusive results are not listed. The source made the active and inactive calls. Unless noted, calls come from the whole dose curve; as a rule, active = well fitted curve in the direction sought with a large enough effect in the repeat runs; inconclusive = weak or mixed curves; inactive = no such curve, though single readings can be large; an effect the other way counts as inactive or inconclusive.

How the values were obtained:
[1] = qHTS assay to identify small molecule antagonists of the estrogen related receptor (ERR) signaling pathway from Tox21 library - cell viability counter screen (AID 1224834); note: nearly all actives have a fitted effect of over 30% in size
Summary of the method: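 CellTiter-Fluor fluorescence measured; ERR cells; 17.5 h compound incubation at 37 C; 30 min reagent step.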

[2] = biological target: Luciferin 4-monooxygenase (Photinus pyralis) (UniProt P08659); assay: qHTS assay to identify small molecule inhibitors of firefly luciferase (AID 1224835); note: nearly all actives have a fitted effect of over 25% in size
Summary of the method: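 Inhibition of purified Photinus luciferase is measured by luminescence. Substrate levels (D-luciferin, ATP) sit at their KM values. Each compound is tested in a concentration series.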

[3] = qHTS assay to identify small molecule agonists of the constitutive androstane receptor (CAR) signaling pathway - cell viability counter screen (AID 1224836); note: nearly all actives have a fitted effect of over 45% in size
Summary of the method: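 Cells were seeded and incubated 4 hrs. Compounds were added across 15 concentrations together with PK11195 at 0.75 uM final. Plates were incubated 23 hrs at 37 C. CellTiter-Fluor was added and fluorescence measured.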

[4] = biological target: Nuclear receptor subfamily 1 group I member 3 (Homo sapiens) (UniProt Q14994); assay: qHTS assay to identify small molecule antagonists of the constitutive androstane receptor (CAR) signaling pathway (AID 1224838);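 note: HepG2 cells stably expressing hCAR with CYP2B6 luciferase reporter stimulated by CITCO; nearly all actives have a fitted effect of over 40% in size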
Summary of the method: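 Reporter luminescence was quantified after 24 h exposure of hCAR/CYP2B6-2.2kb double-stable HepG2 cells to compounds at 15 concentrations in the presence of 50 nM CITCO final.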

[5] = qHTS assay to identify small molecule antagonists of the estrogen related receptor signaling pathway with the pleiotropic PPARgamma coactivator (PGC) from Tox21 10K library - cell viability counter screen (AID 1224840; active = well fitted cell-killing curve with a large enough effect in the repeat runs, not every such curve was filed as active; note: nearly all actives have a fitted effect of over 40% in size)
Summary of the method: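 Here the PGC/ERR cells serve as a cytotoxicity control: they are exposed to compounds for 17.5 hours at 37 C, and live-cell signal is quantified using CellTiter-Fluor fluorescence.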

[6] = qHTS assay to identify small molecule antagonists of the estrogen related receptor signaling pathway with the pleiotropic PPARgamma coactivator (PGC) from Tox21 10K library (AID 1224841; call rule not given here; note: actives are mostly falling curves and most rising ones were filed inactive; nearly all actives have a fitted effect of over 50% in size)
Summary of the method: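 Each well held 2,000 PGC/ERR cells, pre-incubated six hours (37 C, 5% CO2). Test substances in DMSO were added by pin tool and left for 18 h at 37 C before luciferase detection by One-Glo.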

[7] = qHTS assay to identify small molecule agonists of the estrogen related receptor signaling pathway with the pleiotropic PPARgamma coactivator (PGC) from Tox21 10K library (AID 1224842); note: nearly all actives have a fitted effect of over 15% in size
Summary of the method: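 Luminescence from One-Glo (30 min, room temperature) measured after PGC/ERR cells had 18 h at 37 C with pinned compound (23 nL in DMSO). Cells had been seeded at 2,000 per well and pre-incubated 6 h.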

[8] = biological target: Thyrotropin receptor (Homo sapiens) (UniProt P16473); assay: qHTS assay to identify small molecule agonists of the thyroid stimulating hormone receptor (TSHR) signaling pathway (AID 1224843; calls by dose curve; note: nearly all actives have a fitted effect of over 45% in size)
Summary of the method: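 HEK293 cells stably bearing the thyrotropin receptor were plated at 800 cells/well and challenged with compound (30 min, RT). Accumulated cAMP was quantified via cAMP-d2 competing for cryptate-tagged antibody.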

[9] = qHTS assay to identify small molecule agonists of the hypoxia (HIF-1) signaling pathway - cell viability counter screen (AID 1224844; calls by dose curve; note: nearly all actives have a fitted effect of over 50% in size)
Summary of the method: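 Multiplexed with the HRE beta-lactamase assay, this viability read used CellTiter-Glo luminescence (30 min, RT) on HRE-bla ME-180 cells treated 17 hrs with compounds in 0.5% dialyzed FBS medium.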

[10] = qHTS assay to identify small molecule agonists of H2AX (AID 1224845; active = well fitted activation curve with a large enough effect in the signal ratio in the repeat runs, not every such curve was filed as active; the % refers to the signal ratio)
Summary of the method: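 Phospho-H2AX Ser139 measured by HTRF (ex 320 nm; em 665 and 620 nm) after 24 hr antibody incubation. Compounds, 15 concentrations, 0.76% DMSO, were applied to CHO-K1 cells for 3hr at 37C before lysis.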

[11] = qHTS assay to identify small molecule agonists of H2AX - cell viability counter screen (AID 1224847; calls by dose curve; note: top concentration of the series differs between compounds; nearly all actives have a fitted effect of over 30% in size)
Summary of the method: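 Cytotoxicity counter screen in wild-type CHO-K1 cells: a 3 hr compound treatment at 37C across 15 concentrations, followed by CellTiter-Glo luminescence to gauge viable cells.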

[12] = qHTS assay to identify small molecule antagonists of the estrogen related receptor (ERR) signaling pathway from Tox21 library (AID 1224848); note: nearly all actives have a fitted effect of over 50% in size
Summary of the method: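 Reading was by luminescence 30 min after ONE-Glo addition. Before that, ERR cells at 2,000 per well had rested 6 h at 37 C/5% CO2 and then received pin-tooled compounds in DMSO for 18 h at 37 C.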

[13] = qHTS RealTime-Glo MT Cell Viability Assay in HepG2 cells - 24 hour (AID 1224867); note: nearly all actives have a fitted effect of over 50% in size
Summary of the method: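 HepG2 suspension premixed with RealTime-Glo reagents is plated at 600 cells per well and left 5 h at 37 C/5% CO2. Compounds in DMSO then go in, and bioluminescence reflecting viable cell number is recorded over 40 h.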

[14] = qHTS RealTime-Glo MT Cell Viability Assay in HEK293 cells - 32 hour (AID 1224868)
Summary of the method: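 Reads taken at 0, 8, 16, 24, 32 and 40 h from the same wells. HEK293 cells (600/well) carried RealTime-Glo reagents from seeding, with compound added after a 5 h settle at 37 C.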

[15] = A CellTox Green Cytotoxicity Assay to monitor cytotoxicity in HEK293 cells - 0 hour (AID 1224869); note: nearly all actives have a fitted effect of over 50% in size
Summary of the method: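 Seeding of HEK293 cells together with cytotoxicity dye preceded a 5 h incubation at 37 C/5% CO2. Test compounds in DMSO were then added and fluorescence monitored across 40 h.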

[16] = qHTS RealTime-Glo MT Cell Viability Assay in HepG2 cells - 40 hour (AID 1224870); note: nearly all actives have a fitted effect of over 50% in size
Summary of the method: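 Real-time viability: cells seeded at 600 per well together with NanoLuc and cell-permeant prosubstrate, compounds added after 5 h incubation. Luminescence tracked at 0, 8, 16, 24, 32 and 40 h of exposure.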

[17] = qHTS assay to identify small molecule antagonists of the constitutive androstane receptor (CAR) signaling pathway - cell viability counter screen (AID 1224837); note: nearly all actives have a fitted effect of over 45% in size
Summary of the method: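 Using CellTiter-Fluor, viability is scored in HepG2 cells stably carrying hCAR and a 2.2kb CYP2B6 reporter after 23 hr compound exposure across 15 concentrations, with CITCO present at 50 nM.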

[18] = biological target: Nuclear receptor subfamily 1 group I member 3 (Homo sapiens) (UniProt Q14994); assay: qHTS assay to identify small molecule agonists of the constitutive androstane receptor (CAR) signaling pathway (AID 1224839);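 note: HepG2 cells stably carrying human CAR and a CYP2B6 luciferase reporter; nearly all actives have a fitted effect of over 15% in size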
Summary of the method: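 Cells were plated and incubated 4 hrs, then dosed with compounds at 15 concentrations. PK11195 was added to 0.75 uM final. After 24 hrs at 37 C, luciferase luminescence was measured.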

[19] = qHTS assay to identify small molecule agonists of the hypoxia (HIF-1) signaling pathway (AID 1224846; active = well fitted activation curve with a large enough effect in the signal ratio in the repeat runs, not every such curve was filed as active; the % refers to the signal ratio)
Summary of the method: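 Hypoxia-pathway activation was scored as increased beta-lactamase from an HRE-controlled reporter in ME-180 cells; plated at 2,000 cells per well with 0.5% dialyzed FBS, they were exposed 17 hrs to compounds and then given CCF4-AM.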

[20] = qHTS assay to identify small molecule agonists of the estrogen related receptor (ERR) signaling pathway from Tox21 library (AID 1224849; calls by dose curve; note: nearly all actives have a fitted effect of over 15% in size); settings: ERR reporter cell line, ONE-Glo luciferase, 18 h; at 92.4 µM (top of the series) unless noted
Summary of the method: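 Six hours post-seeding at 37 C/5% CO2, ERR cells receive DMSO-solubilised compounds; after 18 h at 37 C, ONE-Glo reagent is applied and luminescence recorded.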
% is set by controls: 0 for no effect and ±100 for the full control effect.

Thyrotropin receptor (Homo sapiens), sequence (P16473 whole entry, looked up): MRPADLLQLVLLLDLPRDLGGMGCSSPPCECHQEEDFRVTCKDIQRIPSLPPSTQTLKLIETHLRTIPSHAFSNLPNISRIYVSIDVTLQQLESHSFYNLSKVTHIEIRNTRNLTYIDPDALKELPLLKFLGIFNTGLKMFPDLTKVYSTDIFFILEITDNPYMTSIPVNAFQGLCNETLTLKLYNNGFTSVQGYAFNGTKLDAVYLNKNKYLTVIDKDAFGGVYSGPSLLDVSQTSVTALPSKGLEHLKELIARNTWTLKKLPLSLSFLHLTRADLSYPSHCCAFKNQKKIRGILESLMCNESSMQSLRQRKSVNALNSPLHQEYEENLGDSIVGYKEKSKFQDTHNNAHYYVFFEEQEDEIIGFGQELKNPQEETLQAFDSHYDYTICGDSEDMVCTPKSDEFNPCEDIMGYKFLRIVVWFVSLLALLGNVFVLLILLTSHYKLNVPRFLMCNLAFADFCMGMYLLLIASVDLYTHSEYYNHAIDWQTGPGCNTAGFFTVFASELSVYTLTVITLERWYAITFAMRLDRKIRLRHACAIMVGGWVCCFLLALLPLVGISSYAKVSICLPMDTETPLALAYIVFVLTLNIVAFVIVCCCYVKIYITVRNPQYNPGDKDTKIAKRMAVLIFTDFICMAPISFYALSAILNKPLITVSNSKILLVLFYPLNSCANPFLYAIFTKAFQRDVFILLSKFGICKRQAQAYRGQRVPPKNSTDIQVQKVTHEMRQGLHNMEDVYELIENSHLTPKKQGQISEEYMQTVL
Luciferin 4-monooxygenase (Photinus pyralis), sequence (P08659 whole entry, looked up): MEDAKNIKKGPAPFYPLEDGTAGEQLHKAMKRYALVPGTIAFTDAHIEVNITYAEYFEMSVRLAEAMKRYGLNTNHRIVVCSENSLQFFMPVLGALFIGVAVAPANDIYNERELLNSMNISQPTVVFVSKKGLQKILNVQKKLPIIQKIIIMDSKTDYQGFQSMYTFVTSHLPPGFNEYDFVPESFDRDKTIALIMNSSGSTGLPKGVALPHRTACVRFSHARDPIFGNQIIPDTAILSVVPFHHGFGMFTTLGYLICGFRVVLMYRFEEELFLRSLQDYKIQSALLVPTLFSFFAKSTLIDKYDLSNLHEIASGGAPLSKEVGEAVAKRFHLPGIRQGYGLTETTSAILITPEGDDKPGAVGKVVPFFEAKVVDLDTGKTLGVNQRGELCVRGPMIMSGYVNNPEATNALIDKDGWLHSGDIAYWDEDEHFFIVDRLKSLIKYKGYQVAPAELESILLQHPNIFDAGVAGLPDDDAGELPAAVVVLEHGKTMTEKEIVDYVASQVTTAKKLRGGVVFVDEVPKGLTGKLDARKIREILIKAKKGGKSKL
Nuclear receptor subfamily 1 group I member 3 (Homo sapiens), sequence (Q14994 whole entry, looked up): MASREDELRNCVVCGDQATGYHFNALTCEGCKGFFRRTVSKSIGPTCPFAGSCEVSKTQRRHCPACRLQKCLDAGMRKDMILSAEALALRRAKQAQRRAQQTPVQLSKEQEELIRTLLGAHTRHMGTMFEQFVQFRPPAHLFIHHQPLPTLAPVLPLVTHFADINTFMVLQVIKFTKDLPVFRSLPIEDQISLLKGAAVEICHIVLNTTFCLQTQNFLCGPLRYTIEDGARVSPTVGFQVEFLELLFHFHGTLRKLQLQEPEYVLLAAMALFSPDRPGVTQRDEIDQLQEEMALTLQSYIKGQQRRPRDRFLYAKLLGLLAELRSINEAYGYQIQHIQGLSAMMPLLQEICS

CC(CNC1CCCCC1)OC(=O)c1ccccc1 (stereo not given)
inactive: Potency [1] | Potency [2] | Potency [3] | Potency [4] | Potency [5] | Potency [6] | Potency [7] | Potency [8] | Potency [9] | Potency [10] | Potency [11] | Potency [12] | Potency [13] | Potency [14] | Potency [15] | Potency [16]

Cc1onc(-c2ccccc2)c1C(=O)Cl
inactive: Potency [1] | Potency [2] | Potency [17] | Potency [4] | Potency [5] | Potency [8] | Potency [9] | Potency [10] | Potency [11] | Potency [13] | Potency [14] | Potency [15]

CCCC(CCC)(C(=O)OCC)C(=O)OCC
inactive: Potency [1] | Potency [2] | Potency [3] | Potency [4] | Potency [18] | Potency [5] | Potency [8] | Potency [9] | Potency [10] | outcome [19] | Potency [11] | Potency [13] | Potency [14] | Potency [15] | Potency [16]

CC(=O)Nc1ccc(C)c(Cl)c1
inactive: Potency [1] | Potency [2] | Potency [3] | Potency [4] | Potency [18] | Potency [5] | Potency [8] | Potency [9] | Potency [10] | outcome [19] | Potency [11] | Potency [13] | Potency [14] | Potency [15] | Potency [16]

CC1=CC(=O)CC(C)(C)C1=O
inactive: Potency [1] | Potency [2] | Potency [3] | Potency [4] | Potency [18] | Potency [5] | Potency [9] | Potency [10] | outcome [19] | Potency [11] | Potency [13] | Potency [14] | Potency [15] | Potency [16]

COc1cc(Cl)ccc1Cl
inactive: Potency [1] | Potency [2] | Potency [3] | Potency [4] | Potency [18] | Potency [5] | Potency [8] | Potency [9] | Potency [10] | outcome [19] | Potency [11] | Potency [13] | Potency [14] | Potency [15] | Potency [16]

OCCN(CCO)c1ccccc1
inactive: Potency [1] | Potency [2] | Potency [3] | Potency [17] | Potency [5] | Potency [9] | Potency [10] | outcome [19] | Potency [11] | Potency [13] | Potency [14] | Potency [15] | Potency [16]

O=C(C(Cl)Cl)N1CCOC12CCCCC2
inactive: Potency [1] | Potency [2] | Potency [4] | Potency [5] | Potency [6] | Potency [7] | Potency [8] | Potency [9] | Potency [10] | outcome [19] | Potency [11] | Potency [12] | activity change, positive = activation [20] -5.71% | Potency [13] | Potency [14] | Potency [15] | Potency [16]

CS(=O)(=O)c1ccc([C@@H](O)[C@@H](CF)NC(=O)C(Cl)Cl)cc1
inactive: Potency [1] | Potency [2] | Potency [3] | Potency [18] | Potency [5] | Potency [8] | Potency [9] | Potency [10] | outcome [19] | Potency [11] | Potency [14] | Potency [15] | Potency [16]
